# According to the supplement of paper PMC10849652:
# The full data set covers some 8,800 targets. This sample favours those with a hit. About 0.5% of all pairs of compound and target were hits. A number with no mark means an inactive call.
# Columns and labels:
# Assay in all cases: log2 fold change, soluble protein after heating vs DMSO (PISA); higher = thermal stabilisation; K562 lysate, 10 uM; active = over 0.2 and 3.5 SD of the protein, either way, in both replicates (recomputed)
# [1] = compound: NCC(=O)Nc1ccc(-n2nc(C(F)(F)F)cc2-c2ccc3c(ccc4ccccc43)c2)cc1
# How it was run: (§1)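 Pellets of K562 cells were dounce-homogenised in PBS pH 7.4 with 1 mM MgCl2, and the crude extract was held at 1 mg/mL protein for a 30 min treatment with 10 μM compound. Aliquots were heated for 3 min over 48°C-58°C and pooled before NP-40 was added to 0.5% at 4°C. The supernatant from 21,000xg for 90 min was quantified by TMTpro 16plex LC-MS/MS with channel sums equalised. Values are reported from duplicates as log-two fold change in thermal stability relative to solvent controls.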
# [2] = compound: O=C(CCCCCCC(=O)Nc1ccccc1)NO [vorinostat]
# How it was run: as §1
# [3] = compound: O=C(O)c1ccc2c(c1)nc(Nc1cccc(Cl)c1)c1ccncc12 [silmitasertib]
# How it was run: as §1
# [4] = compound: O=C1NC(=O)C(c2cnc3ccccn23)=C1c1cn2c3c(cc(F)cc13)CN(C(=O)N1CCCCC1)CC2
# How it was run: as §1
# [5] = compound: c1cn2cc(-c3ccc4cn[nH]c4c3)nc(Nc3ccc(N4CCOCC4)cc3)c2n1 [entospletinib]
# How it was run: as §1
# UniProt P08243, sequence (P08243 whole entry, looked up): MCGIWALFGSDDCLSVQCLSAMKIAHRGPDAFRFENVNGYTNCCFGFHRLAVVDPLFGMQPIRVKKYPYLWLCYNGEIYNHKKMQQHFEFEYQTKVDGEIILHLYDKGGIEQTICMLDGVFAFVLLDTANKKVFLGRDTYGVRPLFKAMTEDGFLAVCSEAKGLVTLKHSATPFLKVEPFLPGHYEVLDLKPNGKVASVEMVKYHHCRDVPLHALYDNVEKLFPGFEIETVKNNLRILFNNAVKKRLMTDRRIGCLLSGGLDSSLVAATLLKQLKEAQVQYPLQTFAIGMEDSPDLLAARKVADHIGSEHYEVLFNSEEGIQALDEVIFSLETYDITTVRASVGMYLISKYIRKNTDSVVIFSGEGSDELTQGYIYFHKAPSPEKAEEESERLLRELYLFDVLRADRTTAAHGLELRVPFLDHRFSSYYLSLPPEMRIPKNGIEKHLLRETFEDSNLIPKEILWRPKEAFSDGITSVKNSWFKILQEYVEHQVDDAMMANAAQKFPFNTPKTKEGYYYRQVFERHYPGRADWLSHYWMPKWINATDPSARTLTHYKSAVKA
# UniProt P27216, sequence (P27216 whole entry, looked up): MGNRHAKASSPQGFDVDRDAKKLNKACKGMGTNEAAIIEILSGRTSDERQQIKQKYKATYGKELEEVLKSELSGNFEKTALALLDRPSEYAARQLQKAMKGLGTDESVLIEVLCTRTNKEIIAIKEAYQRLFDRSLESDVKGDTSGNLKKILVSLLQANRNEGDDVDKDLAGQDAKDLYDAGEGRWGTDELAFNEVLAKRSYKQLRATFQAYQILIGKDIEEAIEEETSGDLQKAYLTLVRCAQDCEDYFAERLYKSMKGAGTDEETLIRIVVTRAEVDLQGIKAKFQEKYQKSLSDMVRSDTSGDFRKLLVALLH
# UniProt Q9UJX3, sequence (Q9UJX3 whole entry, looked up): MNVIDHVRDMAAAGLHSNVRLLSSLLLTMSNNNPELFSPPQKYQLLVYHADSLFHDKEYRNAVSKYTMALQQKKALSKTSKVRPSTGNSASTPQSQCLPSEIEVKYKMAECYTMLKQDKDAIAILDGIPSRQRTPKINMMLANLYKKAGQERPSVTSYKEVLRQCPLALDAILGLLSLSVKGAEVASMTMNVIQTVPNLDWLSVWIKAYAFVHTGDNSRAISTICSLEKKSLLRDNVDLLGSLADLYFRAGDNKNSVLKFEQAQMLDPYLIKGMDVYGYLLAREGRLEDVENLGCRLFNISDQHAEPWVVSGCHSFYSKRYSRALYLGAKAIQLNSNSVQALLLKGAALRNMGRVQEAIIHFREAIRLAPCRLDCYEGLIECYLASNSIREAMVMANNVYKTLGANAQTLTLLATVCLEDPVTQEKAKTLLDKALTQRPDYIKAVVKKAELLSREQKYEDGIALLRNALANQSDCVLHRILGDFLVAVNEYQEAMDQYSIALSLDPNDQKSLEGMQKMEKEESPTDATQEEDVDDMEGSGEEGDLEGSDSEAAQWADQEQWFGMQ
# UniProt P00352, sequence (P00352 whole entry, looked up): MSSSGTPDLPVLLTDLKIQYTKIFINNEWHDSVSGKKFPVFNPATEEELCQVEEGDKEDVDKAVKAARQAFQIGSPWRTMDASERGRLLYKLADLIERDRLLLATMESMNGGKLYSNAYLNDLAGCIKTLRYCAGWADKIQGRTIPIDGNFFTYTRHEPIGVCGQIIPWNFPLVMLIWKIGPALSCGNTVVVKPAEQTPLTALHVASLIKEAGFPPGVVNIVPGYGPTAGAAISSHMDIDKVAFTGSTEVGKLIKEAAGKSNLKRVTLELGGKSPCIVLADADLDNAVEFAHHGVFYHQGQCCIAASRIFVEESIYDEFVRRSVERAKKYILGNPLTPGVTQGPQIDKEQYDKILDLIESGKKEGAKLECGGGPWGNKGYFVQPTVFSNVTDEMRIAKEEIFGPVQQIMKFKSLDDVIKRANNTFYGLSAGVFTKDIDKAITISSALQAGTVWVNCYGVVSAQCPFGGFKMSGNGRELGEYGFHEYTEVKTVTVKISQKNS
# UniProt P39687, sequence (P39687 whole entry, looked up): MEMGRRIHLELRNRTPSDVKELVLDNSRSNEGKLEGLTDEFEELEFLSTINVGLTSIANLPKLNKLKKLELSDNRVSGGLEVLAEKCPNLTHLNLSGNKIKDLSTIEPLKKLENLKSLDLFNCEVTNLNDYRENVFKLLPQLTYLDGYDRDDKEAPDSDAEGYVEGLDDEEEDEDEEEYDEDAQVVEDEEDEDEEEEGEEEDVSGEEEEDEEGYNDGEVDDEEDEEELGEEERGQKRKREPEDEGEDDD
# UniProt P50995, sequence (P50995 whole entry, looked up): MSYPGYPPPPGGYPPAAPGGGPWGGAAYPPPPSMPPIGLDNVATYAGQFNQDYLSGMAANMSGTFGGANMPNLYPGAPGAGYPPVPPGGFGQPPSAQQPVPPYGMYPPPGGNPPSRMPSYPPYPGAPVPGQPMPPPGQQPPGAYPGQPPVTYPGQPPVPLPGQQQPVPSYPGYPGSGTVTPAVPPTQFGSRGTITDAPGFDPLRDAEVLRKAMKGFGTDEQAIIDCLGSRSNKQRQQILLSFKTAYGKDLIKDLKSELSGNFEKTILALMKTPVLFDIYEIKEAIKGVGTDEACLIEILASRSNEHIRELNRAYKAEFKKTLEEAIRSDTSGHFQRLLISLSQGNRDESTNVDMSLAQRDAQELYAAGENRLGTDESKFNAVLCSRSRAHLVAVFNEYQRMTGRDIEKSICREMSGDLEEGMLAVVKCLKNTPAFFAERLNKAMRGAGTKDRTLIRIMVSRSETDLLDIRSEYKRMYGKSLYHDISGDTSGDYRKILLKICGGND
# UniProt Q96NW4, sequence (Q96NW4 whole entry, looked up): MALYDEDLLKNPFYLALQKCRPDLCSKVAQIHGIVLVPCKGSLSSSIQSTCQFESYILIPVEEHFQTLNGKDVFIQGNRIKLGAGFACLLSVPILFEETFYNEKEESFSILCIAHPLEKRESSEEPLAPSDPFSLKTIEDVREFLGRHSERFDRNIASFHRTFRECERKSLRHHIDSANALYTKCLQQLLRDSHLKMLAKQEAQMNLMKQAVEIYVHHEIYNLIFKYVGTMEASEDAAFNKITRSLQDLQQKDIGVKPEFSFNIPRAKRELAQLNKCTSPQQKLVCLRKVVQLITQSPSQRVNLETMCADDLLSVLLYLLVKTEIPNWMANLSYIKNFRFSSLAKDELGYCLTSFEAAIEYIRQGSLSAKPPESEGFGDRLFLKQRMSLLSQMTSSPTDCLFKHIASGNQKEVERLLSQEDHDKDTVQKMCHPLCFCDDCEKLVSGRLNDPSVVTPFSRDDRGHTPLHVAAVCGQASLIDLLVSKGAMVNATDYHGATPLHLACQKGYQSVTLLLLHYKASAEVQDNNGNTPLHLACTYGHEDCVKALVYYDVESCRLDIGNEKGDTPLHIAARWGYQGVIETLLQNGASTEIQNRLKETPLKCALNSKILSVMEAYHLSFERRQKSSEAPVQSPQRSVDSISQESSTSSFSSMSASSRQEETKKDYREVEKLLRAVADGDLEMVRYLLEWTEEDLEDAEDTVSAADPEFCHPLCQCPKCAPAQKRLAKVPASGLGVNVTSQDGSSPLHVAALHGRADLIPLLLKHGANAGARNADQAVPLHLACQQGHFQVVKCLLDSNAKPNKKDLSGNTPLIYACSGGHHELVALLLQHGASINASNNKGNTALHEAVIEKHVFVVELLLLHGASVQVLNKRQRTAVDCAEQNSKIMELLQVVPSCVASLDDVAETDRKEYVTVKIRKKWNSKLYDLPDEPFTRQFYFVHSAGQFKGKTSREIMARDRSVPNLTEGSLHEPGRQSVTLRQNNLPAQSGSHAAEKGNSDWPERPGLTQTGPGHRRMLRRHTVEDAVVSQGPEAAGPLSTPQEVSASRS
# UniProt O43823, sequence (O43823 whole entry, looked up): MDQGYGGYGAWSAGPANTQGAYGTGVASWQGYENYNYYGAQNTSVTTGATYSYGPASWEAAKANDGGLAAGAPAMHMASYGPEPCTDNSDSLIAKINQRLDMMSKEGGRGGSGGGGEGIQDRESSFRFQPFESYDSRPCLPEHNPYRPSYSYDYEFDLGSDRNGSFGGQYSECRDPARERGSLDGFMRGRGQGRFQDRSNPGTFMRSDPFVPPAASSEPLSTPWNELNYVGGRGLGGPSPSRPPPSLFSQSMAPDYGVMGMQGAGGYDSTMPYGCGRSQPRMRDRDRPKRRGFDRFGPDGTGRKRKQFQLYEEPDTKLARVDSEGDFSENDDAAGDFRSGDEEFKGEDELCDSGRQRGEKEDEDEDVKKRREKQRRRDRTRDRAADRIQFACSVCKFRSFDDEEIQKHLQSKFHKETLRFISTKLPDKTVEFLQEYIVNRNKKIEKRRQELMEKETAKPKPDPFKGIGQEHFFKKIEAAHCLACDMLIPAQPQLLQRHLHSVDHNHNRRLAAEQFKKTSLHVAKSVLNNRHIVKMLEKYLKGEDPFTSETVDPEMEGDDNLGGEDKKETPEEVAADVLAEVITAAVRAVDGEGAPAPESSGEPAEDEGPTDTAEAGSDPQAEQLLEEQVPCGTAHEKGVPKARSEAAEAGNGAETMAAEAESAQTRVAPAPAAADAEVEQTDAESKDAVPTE
# UniProt Q92685, sequence (Q92685 whole entry, looked up): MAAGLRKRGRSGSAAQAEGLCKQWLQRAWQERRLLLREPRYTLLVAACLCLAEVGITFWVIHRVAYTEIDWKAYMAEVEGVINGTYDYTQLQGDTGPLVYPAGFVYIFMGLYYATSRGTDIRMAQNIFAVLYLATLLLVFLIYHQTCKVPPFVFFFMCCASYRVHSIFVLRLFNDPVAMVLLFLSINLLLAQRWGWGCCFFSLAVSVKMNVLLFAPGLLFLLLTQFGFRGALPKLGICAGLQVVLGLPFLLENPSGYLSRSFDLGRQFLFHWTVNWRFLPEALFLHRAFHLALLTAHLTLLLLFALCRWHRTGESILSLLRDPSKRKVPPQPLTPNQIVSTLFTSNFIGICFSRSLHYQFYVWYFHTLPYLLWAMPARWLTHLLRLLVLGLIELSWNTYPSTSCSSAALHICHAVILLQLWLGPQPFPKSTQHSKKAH
# UniProt P14621, sequence (P14621 whole entry, looked up): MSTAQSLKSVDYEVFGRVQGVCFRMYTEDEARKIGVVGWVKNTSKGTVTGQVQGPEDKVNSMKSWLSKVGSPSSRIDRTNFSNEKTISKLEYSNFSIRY
Target,log2 fold change [1],log2 fold change [2],log2 fold change [3],log2 fold change [4],log2 fold change [5]
ANKRD10 (UniProt Q9NXR5),0,-0.589 (active),0.037,-0.066,–
APOB (UniProt P04114),0.063,0.154,0.007,-0.012,0.05
ALDH5A1 isoform 2 (UniProt P51649),-0.02,0.371 (active),-0.005,-0.057,0.003
AKT1 (UniProt P31749),-0.051,-0.192,-0.012,-0.024,-0.005
ANP32E (UniProt Q9BTT0),0.021,0.217,-0.029,-0.011,0.012
ASNS (UniProt P08243),0.006,-0.373 (active),-0.01,-0.008,0.029
AKAP8 (UniProt O43823),0.047,-0.095,0.019,0.023,-0.046
ACTG1 (UniProt I3L4N8),-0.131,0.358,-0.043,0.082,0.098
ARL8A (UniProt Q96BM9),0.192,0.234,-0.024,-0.03,0.002
AK4 (UniProt P27144),-0.051,0.037,-0.008,-0.016,-0.02
ANLN (UniProt Q9NQW6),0.018,-0.656 (active),-0.011,-0.009,0
AP3D1 isoform 2 (UniProt O14617),0.179,-0.738 (active),0.02,–,–
AIP (UniProt O00170),-0.001,-0.061,-0.032,0.003,-0.003
AGL (UniProt P35573),0,-0.275 (active),0.035,0.001,-0.018
ACACA isoform 4 (UniProt Q13085),-0.003,-0.449 (active),0.016,-0.003,0.027
ACTBL2 (UniProt Q562R1),-0.116,-0.154,0.039,0.019,-0.083
AKAP11 (UniProt Q9UKA4),-0.066,-0.164,0.019,-0.057,0.015
ALG3 (UniProt Q92685),-0.107,0.461 (active),0.285,-0.157,-0.01
AK2 (UniProt P54819),0.024,0.159,0.007,-0.005,0.012
AMPD3 isoform 4 (UniProt Q01432),-0.038,0.256 (active),-0.005,-0.021,0.018
ACAA1 (UniProt P09110),-0.005,-0.332 (active),-0.039,0.033,0.038
ACIN1 isoform 5 (UniProt Q9UKV3),0.035,0.007,0.001,-0.012,-0.003
APOBEC3C (UniProt Q9NRW3),0.055,-0.278 (active),0.043,-0.066,-0.007
ANAPC7 (UniProt Q9UJX3),-0.035,-0.218 (active),0.023,0.007,0.046
AKAP8L (UniProt Q9ULX6),-0.045,-0.213,-0.001,-0.078,-0.019
ACYP2 (UniProt P14621),0.066,0.147,-0.081,0.012,–
ANKRD40 (UniProt Q6AI12),0.914 (active),-0.217,-0.088,0.007,-0.057

Target,log2 fold change [1],log2 fold change [2],log2 fold change [3],log2 fold change [4],log2 fold change [5]
ALG13 (UniProt Q9NP73),-0.027,-0.339 (active),-0.01,0.014,-0.082
ANXA13 isoform 2 (UniProt P27216),-0.084,0.004,0.024,0.02,–
ARHGEF1 (UniProt M0QZR4),0.019,-0.392 (active),0.023,0.004,0.003
AGPS (UniProt O00116),-0.015,0.365 (active),-0.007,-0.007,-0.005
ACADS (UniProt P16219),-0.005,0.217,-0.089,0.017,-0.021
ARL13B (UniProt Q3SXY8),0.01,-0.186,-0.024,-0.064,–
ANKRD27 (UniProt Q96NW4),-0.066,-0.451 (active),-0.025,0.022,0.01
ACSL4 (UniProt O60488),0.137,-0.321 (active),0.066,-0.002,0.014
ACYP1 (UniProt P07311),-0.015,0.127,-0.028,-0.002,0.008
ADK (UniProt P55263),-0.049,-0.052,0.073,0.262,-0.027
ABHD16A (UniProt O95870),0.007,0.906 (active),-0.1,-0.056,-0.01
AK1 (UniProt P00568),0.005,0.075,0.001,-0.001,0.022
ARFGAP1 (UniProt Q8N6T3),0.063,0.253,-0.066,-0.12,0.038
ARHGEF2 (UniProt Q92974),0.042,-0.248 (active),-0.029,0.007,0
ALDH2 (UniProt P05091),-0.068,0.627 (active),0.009,0.019,-0.009
ACAT1 (UniProt P24752),0.011,-1.05 (active),-0.037,-0.014,0.018
AKR1C2 (UniProt P52895),-0.008,0.504 (active),-0.011,0.052,-0.014
ANP32A (UniProt P39687),-0.005,0.08,0.063,-0.027,0.026
AFF4 (UniProt Q9UHB7),-0.119,0.078,-0.04,-0.031,-0.088
ABL1 isoform 2 (UniProt P00519),-0.003,-0.328 (active),-0.019,-0.042,-0.008
AGTPBP1 (UniProt Q9UPW5),0.125,-0.033,-0.012,0.11,0.035
ABHD17B (UniProt Q5VST6),0.096,0.219,-0.021,0.032,0.2
ALDH1A1 (UniProt P00352),-0.038,0.116,-0.011,-0.018,0.02
ANXA1 (UniProt P04083),-0.013,-0.255 (active),-0.007,-0.031,0.011
ANXA11 (UniProt P50995),-0.003,-0.117,0.044,-0.018,0.031
ALDH6A1 (UniProt Q02252),-0.041,-0.046,0.042,0.096,0.035
AHCYL1 (UniProt O43865),0.021,-0.287 (active),-0.021,0.045,-0.03
